Bioassay records (PubChem)
HCV NS3h FP – hepatitis C NS3 helicase inhibition, primary screen. NS3h Cy5-dT15 DNA binding, fluorescence polarization. inhibition, % at 100 µM. actives 1.6% (n = 16,000). AID 687043;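 active = inhibition above the average over every tested compound plus 3 SD, cut at about 40% in these data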
Cy5 interf NS3h – enhances or quenches Cy5 fluorescence in NS3h assay. Cy5-dT15 DNA with NS3h, fluorescence interference; actives lie on both sides; signal over control mean, under 1 quenches. actives 6% (n = 16,000). fluorescence interference ratio at 100 µM;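 active = compound fluorescence over control fluorescence at most 0.8, a quencher, or at least a set upper limit, an enhancer; inactive = ratio between 0.8 and the set upper limit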
Large screens that a line does not name were inactive. Hits are enriched below; roughly 6.9% of the tested compounds scored in any of these assays.

Cc1ccccc1C(=O)Nc1cccc(Cl)c1	none
O=C(NC(CO)C(O)c1ccc([N+](=O)[O-])cc1)c1ccc2ccccc2n1 (stereo not given)	Cy5 interf NS3h 0.62
CCn1c(-c2ccc([N+](=O)[O-])cc2)n[nH]c1=S	none
O=C(O)CCCCCN=C1CCCc2ccccc2N1	none
COc1ccc2nc(SCC(=O)Nc3ccccc3)[nH]c2c1	none
COc1ccc(-c2cn3ccccc3n2)cc1Br	Cy5 interf NS3h 0.79
O=C(Cc1ccccc1)NC(c1ccco1)c1ccc2cccnc2c1O (stereo not given)	none
O=C(NC(=S)Nc1ccc([N+](=O)[O-])cc1Cl)c1ccco1	none
COc1cc(/C=C2/SC(=S)N(Cc3ccccc3)C2=O)ccc1OS(=O)(=O)c1ccccc1	none
CCN1C(=O)/C(=C\c2cc(Cl)c(O)c(Cl)c2)SC1=S	none
O=S(=O)(Nc1ccc(O)cc1)c1ccc(F)cc1	none
COc1cccc(CCNC2CC(=O)N(c3ccc(C)cc3)C2=O)c1 (stereo not given)	none
C=CCN1C(=O)/C(=C\c2ccc(OCc3ccccc3)cc2)SC1=S	none
COc1cc(/C=C2/SC(=S)N(CCC(=O)Nc3ccc(C(C)=O)cc3)C2=O)cc(OC)c1OC	Cy5 interf NS3h 0.634
Cc1nc2c(C)c(-c3ccccc3)[nH]n2c(=O)c1C	none
Cc1cccc(N2CC(=O)NC2=Nc2nc(C)cc(C)n2)c1	none
COc1ccc(NC(=O)COc2cccc3ccccc23)cc1	Cy5 interf NS3h 0.767
N/C(=N/OC(=O)C(c1ccccc1)c1ccccc1)c1ccccn1	none
CS(=O)(=O)N1CCN(Cc2ccccc2[N+](=O)[O-])CC1	Cy5 interf NS3h 0.72
O=S(=O)(c1ccc2c(c1)Cc1cc(S(=O)(=O)n3cnc4ccccc43)ccc1-2)n1cnc2ccccc21	Cy5 interf NS3h 0.644
O=C1CC(N2CCN(C(c3ccccc3)c3ccccc3)CC2)C(=O)N1c1ccc(S(=O)(=O)N2CCOCC2)cc1 (stereo not given)	none
Cc1ccc(N2C(=O)NC(=O)/C(=C\c3ccc(-c4ccc([N+](=O)[O-])cc4Cl)o3)C2=O)cc1	none
O=C(Nc1ccccc1Cl)C1CN(S(=O)(=O)c2ccccc2)CCN1S(=O)(=O)c1ccccc1 (stereo not given)	Cy5 interf NS3h 1.4
COc1cc(/C=C2/SC(=S)NC2=O)ccc1OC(=O)c1cccc(Br)c1	Cy5 interf NS3h 0.76
Cc1ccc(N2C(=O)NC(=O)/C(=C\c3ccc(OCc4cccc(C(=O)O)c4)cc3)C2=O)cc1	HCV NS3h FP 52
COC(=O)C(C)Oc1ccc2c3c(c(=O)oc2c1)CCC3 (stereo not given)	none
CCc1ccc(NC(=O)c2ccc(Cl)cc2Cl)cc1	none
Cc1cccc(NC(=O)CC2S/C(=N/N=C3/CCCc4ccccc43)NC2=O)c1C (stereo not given)	none
Cc1ccc(OCC(=O)Nc2ccc(Cl)c(Cl)c2)c(Br)c1	none
CCc1nnc(NS(=O)(=O)c2ccc(NC(=S)NC(=O)/C=C/c3ccc(C(C)C)cc3)cc2)s1	HCV NS3h FP 43.9
CCOC(=O)c1ccc(N2NC(=O)/C(=C/c3cccc(OC)c3O)C2=O)cc1	none
O=C(O)/C=C\C(=O)Nc1cccc(-c2cn3ccccc3n2)c1	none
CC(=O)N1CCN=C1Nc1c(Cl)cccc1Cl	Cy5 interf NS3h 0.603
CC(C)C(Nc1nc2ncn(Cc3ccccc3)c2c(=O)[nH]1)C(=O)O (stereo not given)	none
COc1ccc(NC(=O)c2ccc(OC(C)=O)cc2)cc1O	none
COc1ccc(-c2nn3c(-c4ccc(OC)c(OC)c4)nnc3s2)cc1OC	Cy5 interf NS3h 1.3
CCOC(=O)c1ccc(-c2ccc(/C=C3/C(=O)NC(=O)N(c4ccccc4)C3=O)o2)cc1	none
O=S(=O)(c1ccc2ccccc2c1)N(CC(O)CN1CCCCC1)c1ccccc1 (stereo not given)	none
CCOC(=O)c1c(NC(=O)/C=C\C(=O)O)sc(C(=O)Nc2ccccc2)c1C	none
c1cncc(-c2noc(COc3ccc4ccccc4c3)n2)c1	none
Cc1ccc(NC(=O)c2ccco2)cc1NC(=O)c1ccccc1	Cy5 interf NS3h 0.78
O=C(O)c1cc(C(=O)O)c2cc(Cl)ccc2n1	none
Cc1cccc(/C=N\n2c(C)nnc2C)c1	none
COC(=O)COc1ccc(/C=C2/C(=O)N(c3ccccc3)N=C2C)cc1	none
O=C(NCc1cccs1)c1cnn2c1NC(c1ccc(Br)cc1)CC2C(F)(F)F (stereo not given)	Cy5 interf NS3h 0.49
CC(=O)Nc1ccc(NC(=O)c2ccc(N3C(=O)c4ccc(C(=O)Nc5ccc(NC(C)=O)cc5)cc4C3=O)cc2)cc1	Cy5 interf NS3h 0.766
COCCNC(=S)Nc1ccc(OC)cc1	Cy5 interf NS3h 0.77
NC(=O)c1ccc(NC(=O)CCC(=O)O)cc1	none
CCCCOC(=O)c1ccc(NC(C)=O)cc1	Cy5 interf NS3h 0.68
c1ccc(-c2ccc(Oc3nc4ccccc4n4cnnc34)cc2)cc1	none
CC(=O)N=C1SC2CS(=O)(=O)CC2N1c1c(Cl)cccc1Cl (stereo not given)	Cy5 interf NS3h 1.3
O=S(=O)(Nc1ccc(Br)cc1)c1ccc(Cl)cc1	Cy5 interf NS3h 0.79
O=C(Nc1ccc(I)cc1Cl)c1ccc2ccccc2c1	none
Cc1cccc(NC(=O)c2ccccc2NC(=O)/C=C\c2ccco2)c1C	none
Cc1ccc(-c2nc3s/c(=C/c4ccc(C(C)C)cc4)c(=O)n3n2)cc1	none
Cc1cc(Cl)ccc1OCC(=O)Nc1ccc(F)c([N+](=O)[O-])c1	none
CCN1C(=O)/C(=C\c2cccc(O)c2)SC1=S	none
O=C1c2cccc3cccc(c23)C(=O)N1/N=C\c1cccc([N+](=O)[O-])c1	Cy5 interf NS3h 0.74
N#C/C(=C\c1ccc(-c2ccccc2Cl)o1)C(=O)Nc1cccc2ncccc12	none
Nc1nnc(SCC(=O)Nc2ccccc2[N+](=O)[O-])s1	none
Cc1onc(-c2ccccc2Cl)c1C(=O)Nc1ccc(O)c(C(=O)O)c1	none
CCOC(=O)C(CCOc1cc(C)cc(C)c1C)C(=O)OCC	none
O=C(O/N=C\c1ccc([N+](=O)[O-])cc1)c1cccs1	Cy5 interf NS3h 0.75
COc1cc(CN2CCN(Cc3ccc(Cl)cc3)CC2)cc(OC)c1	none
O=C(Nc1ccc2nn(-c3ccccc3)nc2c1)c1cccc(F)c1	none
NC(=O)NC(CCc1ccccc1)c1ccccc1 (stereo not given)	none
O=C1NC(=S)S/C1=C/c1ccc(-c2ccccc2)o1	none
Cc1ccc(CNC(=O)C(=O)NC(C)C)cc1	none
CS(=O)(=O)N(CC(=O)Nc1ccc(Oc2ccccc2)cc1)c1cccc(Cl)c1	none
Cc1cc(C)c(N(C=O)C(=O)C2C(C)C3C=CC2C32CC2)c(C)c1 (stereo not given)	none
COc1ccc(N(CC(=O)Nc2cccc(Br)c2)S(=O)(=O)c2ccc(C)cc2)cc1	none
C=CCn1cc(C)c(=O)n(CC(C)C)c1=O	none
CCCN=C(CCC)C1=C(O)C(C(=O)OC)C(C)(C)CC1=O (stereo not given)	none
CC(=O)CC(=O)NC(C)c1ccccc1 (stereo not given)	none
O=C(NCCN1CCOCC1)C(=O)NCc1ccc(Cl)cc1	Cy5 interf NS3h 1.28
O=C1NC(=S)NC(=O)C1=Cc1ccc(O)c(Cl)c1	HCV NS3h FP 45
Cc1ccc(-c2cc(NC(=O)c3ccc(Cl)cc3Cl)n[nH]2)cc1	none
O=C1NN=C2C3CCC4CC12CC1(C3)C(=O)NN=C41	Cy5 interf NS3h 0.74
C=CCN1C(=O)/C(=C/c2cccc(Br)c2)SC1=S	none
